Assay results: PubChem BioAssay AID651844 (Broad Institute, 2012)
Measured potencies and affinities stand elsewhere. Inconclusive results are not listed. The source made the active and inactive calls.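 Rule for the calls: active = every test run shows a luminescence drop with half-maximal concentration at most twice the top tested dose; inconclusive = test runs disagree, weak flat response, or unreliable curve fit; inactive = the rest.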

Experiment: mouse fibroblast viability loss – cell-based, dry powder samples, cytotoxicity control, dose response (AID 651844)

Row | SMILES | outcome
1 | CC(C)N1C[C@H](C)[C@@H](CN(C)Cc2cccc(Cl)c2)Oc2c(NC(=O)c3ccncc3)cccc2C1=O | inactive
2 | C[C@@H]1CN([C@@H](C)CO)C(=O)c2cccc(NC(=O)c3ccncc3)c2O[C@H]1CN(C)Cc1ccc(C(=O)O)cc1 | inactive
3 | C[C@H]1CN([C@@H](C)CO)C(=O)c2cccc(NC(=O)c3ccncc3)c2O[C@@H]1CN(C)Cc1ccc(C(=O)Nc2ccccc2N)cc1 | inactive
4 | CC(C)N1C[C@@H](C)[C@H](CN(C)Cc2ccc(Oc3ccccc3)cc2)Oc2c(cccc2N(C)C(=O)c2ccncc2)C1=O | inactive
5 | CC(C)N1C[C@H](C)[C@@H](CN(C)C(=O)OC(C)(C)C)Oc2c(NC(=O)c3ccccc3)cccc2C1=O | inactive
6 | C[C@H]1CN([C@@H](C)CO)C(=O)c2cccc(NC(=O)c3ccncc3)c2O[C@@H]1CN(C)Cc1ccncc1 | inactive
7 | CC(C)N1C[C@H](C)[C@@H](CN(C)Cc2ccc(Cl)cc2)Oc2c(NC(=O)c3ccncc3)cccc2C1=O | inactive
8 | CC(C)N1C[C@H](C)[C@@H](CN(C)Cc2ccc(Oc3ccccc3)cc2)Oc2c(NC(=O)c3ccccn3)cccc2C1=O | inactive
9 | CNC[C@@H]1Oc2c(NC(=O)c3ccncc3)cccc2C(=O)N(C(C)C)C[C@H]1C | inactive
10 | CC(C)N1C[C@H](C)[C@@H](CN(C)C(=O)OC(C)(C)C)Oc2c(C(=O)Nc3ccncc3)cccc2C1=O | inactive
11 | CCCn1ncc(CN(C)C[C@H]2Oc3c(NC(=O)c4ccncc4)cccc3C(=O)N(C(C)C)C[C@@H]2C)c1C | inactive
12 | C[C@H]1CN([C@@H](C)CO)C(=O)c2cccc(NC(=O)c3ccncc3)c2O[C@@H]1CN(C)Cc1ccc(C(=O)O)cc1 | inactive
13 | CC(C)N1C[C@H](C)[C@@H](CN(C)Cc2ccccc2)Oc2c(NC(=O)c3ccncc3)cccc2C1=O | inactive
14 | C[C@H]1CN([C@@H](C)CO)C(=O)c2cccc(NC(=O)c3ccncc3)c2O[C@@H]1CN(C)Cc1ccccc1 | inactive
15 | CC(C)N1C[C@H](C)[C@@H](CN(C)C(=O)OC(C)(C)C)Oc2c(C(=O)O)cccc2C1=O | inactive
16 | CC(C)N1C[C@H](C)[C@@H](CN(C)C(=O)OC(C)(C)C)Oc2c(NC(=O)c3cccnc3)cccc2C1=O | inactive
17 | C[C@@H]1CN([C@@H](C)CO)C(=O)c2cccc(NC(=O)c3ccncc3)c2O[C@H]1CN(C)Cc1cccc(Cl)c1 | inactive

Row | SMILES | outcome
18 | CC(C)N1C[C@H](C)[C@@H](CN(C)C(=O)OC(C)(C)C)Oc2c(NC(=O)c3ccncc3)cccc2C1=O | inactive
19 | CC(C)N1C[C@H](C)[C@@H](CN(C)CC2CCOCC2)Oc2c(NC(=O)c3ccncc3)cccc2C1=O | inactive
20 | CNC[C@H]1Oc2c(NC(=O)c3ccccc3)cccc2C(=O)N(C(C)C)C[C@@H]1C | inactive
21 | C[C@H]1CN([C@@H](C)CO)C(=O)c2cccc(NC(=O)c3ccncc3)c2O[C@@H]1CN(C)Cc1ccc2c(c1)OCO2 | inactive
22 | C[C@H]1CN([C@@H](C)CO)C(=O)c2cccc(NC(=O)c3ccncc3)c2O[C@@H]1CN(C)Cc1ccc(C(F)(F)F)cc1 | inactive
23 | CC(C)N1C[C@H](C)[C@@H](CN(C)Cc2ccc(Oc3ccccc3)cc2)Oc2c(NC(=O)c3cccnc3)cccc2C1=O | inactive
24 | C[C@@H]1CN([C@@H](C)CO)C(=O)c2cccc(NC(=O)c3ccncc3)c2O[C@H]1CN(C)Cc1ccncc1 | inactive
25 | C[C@@H]1CN([C@H](C)CO)C(=O)c2cccc(NC(=O)c3ccncc3)c2O[C@H]1CN(C)Cc1ccc2c(c1)OCO2 | inactive
26 | CC(C)N1C[C@H](C)[C@@H](CN(C)C(=O)OC(C)(C)C)Oc2c(C#N)cccc2C1=O | inactive
27 | CC(C)N1C[C@H](C)[C@@H](CN(C)Cc2ccccc2Cl)Oc2c(NC(=O)c3ccncc3)cccc2C1=O | inactive
28 | C[C@@H]1CN([C@@H](C)CO)C(=O)c2cccc(NC(=O)c3ccncc3)c2O[C@@H]1CN(C)Cc1ccc(Oc2ccccc2)cc1 | inactive
29 | COc1ccc(CN(C)C[C@H]2Oc3c(NC(=O)c4ccncc4)cccc3C(=O)N([C@@H](C)CO)C[C@@H]2C)cc1 | inactive
30 | CC(C)N1C[C@H](C)[C@@H](CN(C)Cc2ccc(Oc3ccccc3)cc2)Oc2c(NC(=O)c3ccccc3)cccc2C1=O | inactive
31 | CC(C)N1C[C@H](C)[C@@H](CN(C)C(=O)OC(C)(C)C)Oc2c(NC(=O)c3ccccn3)cccc2C1=O | inactive
32 | CC(C)N(C)C(=O)c1cccc(NC(=O)c2ccncc2)c1OCCCN(C)C(=O)OC(C)(C)C | inactive
33 | CC(C)N(C)C(=O)c1cccc(NC(=O)c2ccncc2)c1OCCCN(C)Cc1ccc(Cl)cc1 | inactive
